The structures appear in SMILES notation. Several values for one entry are separate records, joined by “and”; a condition that tells them apart may be missing. Identical values can stand only once. A number with no mark means an inactive call. Results filed as inconclusive are left out. Activity calls are given as the source filed them. Unless noted, calls follow the shape of the dose curve; as a rule, active = well fitted curve in the direction sought with a large enough effect; inconclusive = small, poorly fitted or top-dose-only effect, or another doubt; inactive = no such curve, though single readings can be large; an effect the other way counts as inactive or inconclusive.

These results are taken from PubChem BioAssay (NCATS).

Test [1] can be described thus: Cell Viability - HUV-EC-C (AID 542).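 Also: cells exposed to compound for 40 hours; % is scaled to controls: 0 for no effect and ±100 for the full control effect; nearly all actives have a fitted effect of over 35% in size.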 In short, it runs like this:
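Concentration-dependent ATP loss in HUV-EC-C cells is the measure. Exposure lasts 40 hr at 37 °C; luminescence follows CellTiter-Glo addition, and Hill fits give AC50.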

Test [2] can be described thus: Cell Viability - Renal Proximal Tubule (AID 545).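 Also: cells exposed to compound for 40 hours; 0% = DMSO only and -100% = 100 µM tamoxifen; nearly all actives have a fitted effect of over 40% in size.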 In short, it runs like this:
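Primary rat renal proximal tubule cells (1000/well) were treated with compounds for 40 hr at 37 °C in complete medium. Intracellular ATP was measured by CellTiter-Glo luminescence, and AC50 values came from Hill-equation fits of concentration-response data.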

Test [3] is described as follows: Cell Viability - Mesenchymal (AID 546).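 Also: cells exposed to compound for 40 hours before reading; 0% = DMSO only and -100% = 100 µM tamoxifen.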 The procedure, abridged: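 In this qHTS cytotoxicity format, glomerulus-derived human mesenchymal kidney cells received compound for 40 hr, then luciferase-based ATP quantitation. Concentration-response data were fitted with the Hill equation.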
Test [4] in a line: Cell Viability - LYMP1-003 - Assay at 40 hr (AID 964). Also: % is scaled to controls: 0 for no effect and ±100 for the full control effect; nearly all actives have a fitted effect of over 60% in size. In short, it runs like this: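 Acute toxicity is scored as a concentration-dependent loss of intracellular ATP in LYMP1-003 cells (2500/well, complete medium) after 40 hr at 37 C, measured by CellTiter-Glo luminescence; AC50 values derive from standard Hill modelling.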
The nature of test [5]: Cell Viability - LYMP2-002 (AID 977).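 Also: compound exposure lasted 24 h at 37 °C; plate controls were DMSO only for no effect and 92 µM tetraoctylammonium bromide for full effect.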 The procedure, abridged:
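In this qHTS viability screen, 2500 human lymphoblastoid cells per well receive compound for 24 hr at 37 C, and luciferase-based ATP luminescence gives the viability signal. Tetraoctylammonium bromide serves as positive control.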

Test [6] is described as follows: Cell Viability - LYMP2-010 (AID 981).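 Also: cells exposed to compound for 24 hours at 37 °C; nearly all actives have a fitted effect of over 55% in size.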 Also: potency is read from the fitted curve at half-maximal effect. The procedure, abridged: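 This 24 hr viability screen uses LYMP2-010 lymphoblastoid cells, quantifies ATP via luciferase luminescence, and derives AC50 from Hill fits of qHTS concentration-response data.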
Test [7] addresses Thyroid hormone receptor beta (Homo sapiens) (UniProt P10828). Briefly: qHTS assay for small molecule agonists of thyroid hormone receptor beta signaling (AID 588545; calls by dose curve). In short, it runs like this:
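Cells (2500/well) were seeded, incubated 4 hrs at 37 C, dosed with a compound series, incubated 18 hrs, loaded with CCF4 dye for 2 hrs at RT, then read for fluorescence. Data were scaled between DMSO (0%) and 10 nM T3 (100%).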
In general terms: qHTS replaces the single test concentration by a dilution series.

Test [8] has the same target. As to the kind of experiment: qHTS assay for small molecule antagonists of thyroid hormone receptor beta signaling (AID 588547; active = well fitted inhibition curve with a large enough effect in the signal ratio, with a control signal flat, not every such curve was filed as active; the % refers to the signal ratio;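 also: cells stimulated with 0.4 nM T3 agonist during compound exposure; % is scaled to controls: 0 for no effect and ±100 for the full control effect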). Conditions: TR-UAS-bla HEK293, beta-lactamase ratio, antagonist mode, 18 h. The procedure, abridged: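 TR-UAS-bla GripTite HEK293 cells in 2% charcoal/dextran FBS medium were preincubated 4 h at 37 C, given compound (0.59 nM to 92 uM) plus 0.4 nM T3 (final) for 18 h, then CCF4 for 2 h at RT; Hill fit gave IC50.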

Test [9] is described as follows: qHTS assay for environmental chemicals that activate the Aryl hydrocarbon Receptor (AhR) signaling pathway (AID 651777). Also: nearly all actives have a fitted effect of over 15% in size. Also: potency is read from the fitted curve at half-maximal effect. As to activation: % of control where 0% means no effect. Conditions: 1A2-DRE human hepatoma cells, luciferase, 24 h; activation: hits give high values. In short, it runs like this:
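Quantitative HTS in stably transfected human liver-derived cells whose luciferase gene sits downstream of the CYP1A2 promoter and dioxin response element. After 24 hr exposure at 37 C, One-Glo luminescence was measured.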

Test [10] in a line: qHTS assay for small molecule agonists of the antioxidant response element (ARE) signaling pathway measured by Nrf2-dependant transcriptional activity (AID 720636; active = well fitted curve in the direction sought with a large enough effect in the repeat runs; an effect the other way counts as inactive or inconclusive; also: % of control where 0% means no effect). The procedure, abridged:
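Quantitative HTS format in HepG2 cells stably expressing an ARE-luciferase reporter; 16 hr compound treatment at 37 C, luciferase signal detected with ONE-Glo.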

The nature of test [11]: Cell Viability - SH-SY5Y (AID 544).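 Also: cells exposed to compound for 40 hours; 0% = DMSO alone and -100% = 100 µM tamoxifen; nearly all actives have a fitted effect of over 55% in size.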 Conditions: SH-SY5Y neuroblastoma cell viability; viability change, negative = cytotoxic: at 92.2 µM (top of the series). The procedure, abridged:
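Quantitative HTS in SH-SY5Y neuroblastoma cells, 40 hr treatment at 37 °C, ATP content by luciferase luminescence; AC50 from Hill fits.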

Test [12] in a line: Cell Viability - LYMP2-011 (AID 969).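 Also: cells exposed to compound for 24 hours; 0% = DMSO only and full inhibition = 92 µM tetraoctylammonium bromide; nearly all actives have a fitted effect of over 60% in size.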 The procedure, abridged:
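Cells seeded at 2500 per well rest 5 hr before compound addition, then incubate 24 hr at 37 C. CellTiter-Glo reagent is added for 30 min at room temperature before luminescence detection.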

Test [13] in a line: Cell Viability - LYMP2-012 (AID 982).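 Also: cellular ATP by luciferase luminescence where a drop means cytotoxicity; cells exposed to compound for one day before reading; 0% = DMSO only and full loss = 92 µM tetraoctylammonium bromide; nearly all actives have a fitted effect of over 55% in size.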
Test [14] concerns the target Peroxisome proliferator-activated receptor delta (Homo sapiens) (UniProt Q03181). Briefly: qHTS assay for small molecule agonists of peroxisome proliferator-activated receptor delta signaling (AID 588534; calls by dose curve;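 also: 0% = DMSO basal wells and 100% = positive control agonist at 10 µM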). In short, it runs like this: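 EC50 and efficacy values derive from Hill fits of a concentration series in a beta-lactamase reporter cell assay. Exposure is 18 hrs at 37 C, with CCF4 fluorescence as the readout.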

In test [15] the target is Retinoic acid receptor RXR-alpha (Homo sapiens) (UniProt P19793). As to the kind of experiment: qHTS assay for small molecule agonists of retinoid X receptor alpha signaling (AID 588544; calls by dose curve;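 also: 0% = DMSO basal wells and 100% = reference agonist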).
The target is the same in test [16]. Briefly: qHTS assay for small molecule antagonists of retinoid X receptor alpha signaling (AID 588546; active = well fitted inhibition curve with a large enough effect in the signal ratio, with a control signal flat, not every such curve was filed as active; the % refers to the signal ratio;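 also: cells stimulated with 9-cis-retinoic acid as agonist; % is scaled to controls: 0 for no effect and ±100 for the full control effect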). Conditions: HEK293T RXRa-UAS-bla, beta-lactamase ratio, antagonist mode. In short, it runs like this:
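Beta-lactamase reporter inhibition, read as CCF4 fluorescence ratio (ex 405, em 460/530 nm) after 2 h at RT. HEK293T UAS-bla cells, 2500/well, were stimulated with 9-cis-RA at 500 or 100 nM final alongside test compound for 18 h at 37 C.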

The nature of test [17]: qHTS assay for small molecule disruptors of the mitochondrial membrane potential - 1 hr assay (AID 651754; calls by dose curve; also: nearly all actives have a fitted effect of over 35% in size; also: potency is read from the fitted curve at half-maximal effect). In short, it runs like this: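 In this qHTS format, a 1 hr compound treatment of HepG2 cells precedes Mito-MPS staining, and membrane potential is judged from aggregate (red) against monomer (green) fluorescence intensity.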
Test [18] can be described thus: qHTS assay for small molecule antagonists of the retinoid-related orphan receptor gamma (ROR-gamma) signaling pathway - cell viability counter screen (AID 720652; active = well fitted curve in the direction sought with a large enough effect in the repeat runs; an effect the other way counts as inactive or inconclusive;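 also: CHO reporter cells with doxycycline-induced ROR-gamma expression; compound exposure lasted 16 hr before ATP read; % is scaled to controls: 0 for no effect and ±100 for the full control effect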). In short, it runs like this: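 ATP-based viability readout in the ROR-gamma reporter CHO cells after 16 hr compound exposure under doxycycline induction.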
For test [19], the target named is Nuclear receptor subfamily 1 group I member 2 (Rattus norvegicus) (UniProt Q9R1A7). Briefly: qHTS assay for small molecule activators of the rat pregnane X receptor (rPXR) signaling pathway (AID 651751; call rule not given here; also: 0% is about no effect). Conditions: rPXR reporter cells, luciferase (One-Glo), 24 h.
Test [20] can be described thus: qHTS assay for small molecule activators of the human pregnane X receptor (PXR) signaling pathway (AID 720659; call rule not given here; also: 0% is about no effect).

Sequence of Peroxisome proliferator-activated receptor delta (Homo sapiens) (Q03181 whole entry, looked up): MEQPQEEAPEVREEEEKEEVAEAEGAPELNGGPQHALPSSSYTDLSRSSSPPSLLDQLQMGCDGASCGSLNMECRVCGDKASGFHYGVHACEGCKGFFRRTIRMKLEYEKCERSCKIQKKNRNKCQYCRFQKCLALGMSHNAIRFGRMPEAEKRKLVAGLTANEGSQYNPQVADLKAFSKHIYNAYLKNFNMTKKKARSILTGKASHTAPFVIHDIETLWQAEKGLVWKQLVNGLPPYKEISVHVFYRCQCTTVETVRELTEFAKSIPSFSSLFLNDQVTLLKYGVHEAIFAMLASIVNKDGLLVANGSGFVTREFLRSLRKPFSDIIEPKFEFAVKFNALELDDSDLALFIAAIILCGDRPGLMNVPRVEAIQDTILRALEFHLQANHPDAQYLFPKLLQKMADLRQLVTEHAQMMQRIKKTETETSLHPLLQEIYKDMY
Sequence of Retinoic acid receptor RXR-alpha (Homo sapiens) (P19793 whole entry, looked up): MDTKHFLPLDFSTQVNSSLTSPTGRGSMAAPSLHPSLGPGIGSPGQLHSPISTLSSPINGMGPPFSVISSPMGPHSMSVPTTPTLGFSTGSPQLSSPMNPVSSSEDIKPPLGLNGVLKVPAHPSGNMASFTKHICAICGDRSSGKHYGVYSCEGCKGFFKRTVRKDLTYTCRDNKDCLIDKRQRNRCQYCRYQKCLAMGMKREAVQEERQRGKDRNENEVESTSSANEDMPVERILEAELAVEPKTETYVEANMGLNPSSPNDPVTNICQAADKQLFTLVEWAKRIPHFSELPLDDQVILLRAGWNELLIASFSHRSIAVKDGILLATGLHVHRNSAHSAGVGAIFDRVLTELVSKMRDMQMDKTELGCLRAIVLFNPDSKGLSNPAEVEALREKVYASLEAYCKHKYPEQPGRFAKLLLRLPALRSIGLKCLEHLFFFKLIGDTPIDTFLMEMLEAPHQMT
Sequence of Thyroid hormone receptor beta (Homo sapiens) (P10828 whole entry, looked up): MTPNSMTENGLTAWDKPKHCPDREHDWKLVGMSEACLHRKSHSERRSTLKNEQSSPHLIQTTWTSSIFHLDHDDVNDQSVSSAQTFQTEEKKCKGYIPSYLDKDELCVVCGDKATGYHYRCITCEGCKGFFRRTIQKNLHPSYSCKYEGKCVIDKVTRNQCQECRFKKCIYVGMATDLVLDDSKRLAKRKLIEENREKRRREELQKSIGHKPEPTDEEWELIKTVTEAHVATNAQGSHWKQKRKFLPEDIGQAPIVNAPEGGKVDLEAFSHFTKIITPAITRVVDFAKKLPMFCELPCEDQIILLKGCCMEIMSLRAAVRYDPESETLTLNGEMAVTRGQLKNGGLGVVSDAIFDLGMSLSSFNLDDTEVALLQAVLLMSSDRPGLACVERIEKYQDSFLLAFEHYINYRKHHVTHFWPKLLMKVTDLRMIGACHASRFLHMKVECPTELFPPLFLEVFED
Sequence of Nuclear receptor subfamily 1 group I member 2 (Rattus norvegicus) (Q9R1A7 whole entry, looked up): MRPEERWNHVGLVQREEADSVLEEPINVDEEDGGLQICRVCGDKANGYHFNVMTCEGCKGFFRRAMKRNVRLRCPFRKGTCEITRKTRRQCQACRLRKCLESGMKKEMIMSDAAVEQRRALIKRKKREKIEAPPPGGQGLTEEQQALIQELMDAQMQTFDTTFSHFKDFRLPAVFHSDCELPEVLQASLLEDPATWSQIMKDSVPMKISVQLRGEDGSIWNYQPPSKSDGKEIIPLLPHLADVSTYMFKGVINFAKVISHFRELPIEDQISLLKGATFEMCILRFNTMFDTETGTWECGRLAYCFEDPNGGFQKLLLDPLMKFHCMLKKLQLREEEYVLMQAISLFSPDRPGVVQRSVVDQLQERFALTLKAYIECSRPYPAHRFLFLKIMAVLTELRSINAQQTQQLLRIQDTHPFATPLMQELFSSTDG

Turning to `Brc1ccc(Oc2ccc(Br)cc2Br)c(Br)c1`, the Potency entry in [1], in [3], in test [4], in [5], in test [6] and in test [7] was “inactive” each time. Also, in [10], the Potency result is “inactive”. Further, the call in test [2] was inactive. For the same compound, the activity change % (negative = inhibition) in [8] was 4.48%. Besides, the activation in test [9] is 7.07%.

As to `CC(=O)CCC(C)=O`, the Potency entry in test [1], in test [11], in test [3], in [4], in [12] and in test [5] was “inactive” each time. For the same compound, the Potency entry in test [13], in [7], in test [17] and in [18] was “inactive” throughout. Besides, the outcome in [2], in test [14], in [15] and in test [20] was inactive. In addition, the max response in test [16] was 0.643%; in test [19] it was -1.31%. Moreover, the activity change % (negative = inhibition) in [8] is 15%. Besides, the activation in [9] was 1.06%.

With `Cc1ccc2c(c1N)C(=O)c1ccccc1C2=O`, the Potency result in test [11], in test [4], in test [12], in [5] and in test [13] was “inactive” throughout. The result in [14] and in test [15] was inactive. Further, the max response in [16] was 9.57% and -23.7%. The activity change % (negative = inhibition) in test [8] is 1.36%. Besides, the values for the Potency in [17] and in [9] were 2.66 µM (active) and 28.2 µM (active), respectively.

Take `N#CC(Br)Br`: the Potency result in test [1], in [11], in [3], in test [4], in test [7] and in test [17] was “inactive” each time. Moreover, the Potency entry in test [10] is “inactive”. Besides, the compound was called inactive in [2], in test [14] and in test [20]. For the same compound, the Potency in [6] was 50.1 µM (active). Also, the max response in test [16] was 18.7%; in test [19], -7.42%. Further, the activity change % (negative = inhibition) in [8] is 17%. In addition, the activation in test [9] was 1.38%.

As for `CC(C)(COCC1CO1)COCC1CO1` (stereo unspecified), the Potency result in [1], in [3], in test [4], in test [12], in [5] and in test [6] was “inactive” throughout. Further, the Potency result in test [13], in test [17], in [10] and in [18] was “inactive” in each case. For the same compound, the result in test [14] and in test [20] was inactive. The max response in test [16] is 6.95%; in test [19], 1.93%. The activity change % (negative = inhibition) in test [8] was -13.4%. Further, the activation in test [9] was -0.0471%.

With `COc1c(C(C)(C)C)cc([N+](=O)[O-])c(C)c1[N+](=O)[O-]`, the Potency entry in test [1], in test [11], in [3], in test [4], in test [12] and in [5] was “inactive” each time. In addition, the Potency entry in test [13], in test [7], in [17], in [10] and in [18] was “inactive” throughout. The compound was classed as inactive in [2], in test [14], in test [15] and in test [20]. In addition, the activity change % (negative = inhibition) in test [8] is 24.1%. Moreover, the max response in test [19] is 5.88%.

Take `CN(C)c1ccc(N(C)C)cc1`: the Potency result in [1], in test [3], in test [4], in [5] and in [17] was “inactive” throughout. The viability change, negative = cytotoxic in [11] is -98.2% (active). In addition, the compound was classed as inactive in test [2] and in test [20]. The Potency in test [6] was 50.1 µM (active). Further, the max response in test [16] is 17.1%.

In the case of `Nc1c(Br)cc([N+](=O)[O-])cc1[N+](=O)[O-]`, the Potency result in [1], in test [11], in test [3], in test [4], in test [12] and in test [5] was “inactive” in each case. For the same compound, the Potency entry in test [13] and in test [18] was “inactive” throughout. Besides, the call in test [2], in test [14], in test [15] and in test [20] was inactive. The Potency in test [17] is 21.1 µM (active). Further, the activation in [9] was 3.36%. Moreover, the max response in test [19] is 14.9%.

Consider `Nc1ccc(Cc2ccc(N)c(Cl)c2)cc1Cl`, for which the Potency result in test [11], in test [3], in test [4], in test [6], in test [17] and in test [10] was “inactive” in each case. Moreover, in test [18], the Potency result was “inactive”. Besides, the max response in test [16] was -29.3%. Further, the activation in test [9] is 3.75%.
